According to PubChem BioAssay (Tox21):
The source made the active and inactive calls. Unless noted, calls follow the shape of the dose curve; as a rule, active = well fitted curve in the direction sought with a large enough effect in the repeat runs; inconclusive = weak or mixed curves; inactive = no such curve, though single readings can be large; an effect the other way counts as inactive or inconclusive.

Assays:
[1] = qHTS assay to identify small molecule antagonists of the thyroid receptor (TR) signaling pathway - cell viability counter screen (AID 743064); also: nearly all actives have a fitted effect of over 50% in size; also: potency is read from the fitted curve at half-maximal effect
How it was run: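 Viability of T3-stimulated (1 nM final) GH3.TRE-Luc cells is measured by CellTiter-Fluor fluorescence after 23.5 h compound exposure at 37 °C plus 30 min reagent incubation.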

[2] = qHTS assay to identify small molecule antagonists of the thyroid receptor (TR) signaling pathway (AID 743065); also: nearly all actives have a fitted effect of over 55% in size; also: potency is read from the fitted curve at half-maximal effect
How it was run: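 GH3.TRE-Luc rat pituitary cells carrying two TR response elements driving luciferase were plated for 4 h, given compound plus 1 nM T3 (final), and incubated 23.5 h at 37 C. ONE-Glo luminescence measured reporter inhibition; CellTiter-Fluor fluorescence tracked cytotoxicity.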

[3] = system: thyroid hormone receptor (rat, GH3 cells); assay: qHTS assay to identify small molecule agonists of the thyroid receptor (TR) signaling pathway (AID 743066; calls by dose curve)
[4] = target: Estrogen receptor (Homo sapiens) (UniProt P03372); assay: qHTS assay to identify small molecule antagonists of the estrogen receptor alpha (ER-alpha) signaling pathway (AID 743069; active = well fitted curve in the direction sought with a large enough effect in the signal ratio in the repeat runs, not every such curve was filed as active; inconclusive = weak or mixed curves, or effect the other way; inactive = no such curve, though single readings can be large or run the other way; the % refers to the signal ratio)
Estrogen receptor (Homo sapiens), sequence (P03372 whole entry, looked up): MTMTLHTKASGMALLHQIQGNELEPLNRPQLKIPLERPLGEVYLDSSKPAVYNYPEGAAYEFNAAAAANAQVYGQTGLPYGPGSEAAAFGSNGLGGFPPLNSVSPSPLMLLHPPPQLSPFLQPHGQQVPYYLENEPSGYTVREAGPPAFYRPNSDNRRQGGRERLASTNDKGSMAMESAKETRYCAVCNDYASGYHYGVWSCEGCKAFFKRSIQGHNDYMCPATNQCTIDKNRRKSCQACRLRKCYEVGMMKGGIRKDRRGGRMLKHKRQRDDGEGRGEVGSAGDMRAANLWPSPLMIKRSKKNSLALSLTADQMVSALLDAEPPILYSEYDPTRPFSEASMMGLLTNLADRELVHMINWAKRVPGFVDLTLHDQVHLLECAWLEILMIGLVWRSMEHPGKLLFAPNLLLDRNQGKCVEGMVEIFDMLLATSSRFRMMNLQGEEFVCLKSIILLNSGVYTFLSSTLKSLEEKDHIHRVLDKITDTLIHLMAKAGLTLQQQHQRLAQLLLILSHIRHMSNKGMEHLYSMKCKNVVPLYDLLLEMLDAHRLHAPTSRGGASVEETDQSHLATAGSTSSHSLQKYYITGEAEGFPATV
How it was run: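 HEK293 cells stably carrying an ER-alpha-UAS-bla beta-lactamase reporter were pre-cultured overnight in 2% charcoal-stripped FBS medium. Test compounds in DMSO were added together with 17beta-estradiol for 18 hr at 37C. Read-out was fluorescence after 2 hr with LiveBLAzer B/G FRET substrate at room temperature.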

[5] = qHTS assay to identify small molecule antagonists of the estrogen receptor alpha (ER-alpha) signaling pathway - cell viability counter screen (AID 743074; calls by dose curve; also: nearly all actives have a fitted effect of over 45% in size)
[6] = target: Estrogen receptor (Homo sapiens) (UniProt P03372); assay: qHTS assay to identify small molecule agonists of the estrogen receptor alpha (ER-alpha) signaling pathway (AID 743075; calls by dose curve; also: potency is read from the fitted curve at half-maximal effect)
[7] = target: Estrogen receptor (Homo sapiens) (UniProt P03372); assay: qHTS assay to identify small molecule agonists of the estrogen receptor alpha (ER-alpha) signaling pathway using the BG1 cell line (AID 743079); also: nearly all actives have a fitted effect of over 20% in size; also: potency is read from the fitted curve at half-maximal effect
[8] = qHTS assay to identify small molecule antagonists of the estrogen receptor alpha (ER-alpha) signaling pathway using the BG1 cell line - cell viability counter screen (AID 743081);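 also: compound given together with 17beta-estradiol as the ER stimulus; series mostly up to about 70 µM; nearly all actives have a fitted effect of over 45% in size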
[9] = target: Aromatase (Homo sapiens) (UniProt P11511); assay: qHTS assay to identify aromatase inhibitors (AID 743083); also: nearly all actives have a fitted effect of over 55% in size; also: potency is read from the fitted curve at half-maximal effect
Aromatase (Homo sapiens), sequence (P11511 whole entry, looked up): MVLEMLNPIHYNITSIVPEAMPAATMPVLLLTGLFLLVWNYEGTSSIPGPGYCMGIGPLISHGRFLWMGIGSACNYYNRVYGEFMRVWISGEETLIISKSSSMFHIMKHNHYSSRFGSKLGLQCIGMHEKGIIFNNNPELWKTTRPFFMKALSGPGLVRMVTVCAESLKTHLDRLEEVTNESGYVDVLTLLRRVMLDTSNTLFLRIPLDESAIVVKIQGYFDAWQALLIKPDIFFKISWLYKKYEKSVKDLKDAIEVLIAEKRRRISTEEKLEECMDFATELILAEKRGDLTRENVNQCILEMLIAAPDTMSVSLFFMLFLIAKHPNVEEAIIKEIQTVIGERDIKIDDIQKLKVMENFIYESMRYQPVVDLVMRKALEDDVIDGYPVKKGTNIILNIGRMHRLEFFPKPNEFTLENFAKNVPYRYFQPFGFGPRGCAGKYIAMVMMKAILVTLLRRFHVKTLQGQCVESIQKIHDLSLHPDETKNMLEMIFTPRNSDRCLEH

[10] = qHTS assay to identify aromatase inhibitors - cell viability counter screen (AID 743084);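 also: cells stimulated with testosterone during compound exposure; nearly all actives have a fitted effect of over 55% in size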
[11] = target: Aryl hydrocarbon receptor (Homo sapiens) (UniProt P35869); assay: qHTS assay to identify small molecule that activate the aryl hydrocarbon receptor (AhR) signaling pathway (AID 743085); also: nearly all actives have a fitted effect of over 15% in size; also: potency is read from the fitted curve at half-maximal effect;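 as to activation: HG2L7.5c1 human HepG2 liver cells with stably integrated DRE-driven firefly reporter; series mostly up to about 70 µM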
Aryl hydrocarbon receptor (Homo sapiens), sequence (P35869 whole entry, looked up): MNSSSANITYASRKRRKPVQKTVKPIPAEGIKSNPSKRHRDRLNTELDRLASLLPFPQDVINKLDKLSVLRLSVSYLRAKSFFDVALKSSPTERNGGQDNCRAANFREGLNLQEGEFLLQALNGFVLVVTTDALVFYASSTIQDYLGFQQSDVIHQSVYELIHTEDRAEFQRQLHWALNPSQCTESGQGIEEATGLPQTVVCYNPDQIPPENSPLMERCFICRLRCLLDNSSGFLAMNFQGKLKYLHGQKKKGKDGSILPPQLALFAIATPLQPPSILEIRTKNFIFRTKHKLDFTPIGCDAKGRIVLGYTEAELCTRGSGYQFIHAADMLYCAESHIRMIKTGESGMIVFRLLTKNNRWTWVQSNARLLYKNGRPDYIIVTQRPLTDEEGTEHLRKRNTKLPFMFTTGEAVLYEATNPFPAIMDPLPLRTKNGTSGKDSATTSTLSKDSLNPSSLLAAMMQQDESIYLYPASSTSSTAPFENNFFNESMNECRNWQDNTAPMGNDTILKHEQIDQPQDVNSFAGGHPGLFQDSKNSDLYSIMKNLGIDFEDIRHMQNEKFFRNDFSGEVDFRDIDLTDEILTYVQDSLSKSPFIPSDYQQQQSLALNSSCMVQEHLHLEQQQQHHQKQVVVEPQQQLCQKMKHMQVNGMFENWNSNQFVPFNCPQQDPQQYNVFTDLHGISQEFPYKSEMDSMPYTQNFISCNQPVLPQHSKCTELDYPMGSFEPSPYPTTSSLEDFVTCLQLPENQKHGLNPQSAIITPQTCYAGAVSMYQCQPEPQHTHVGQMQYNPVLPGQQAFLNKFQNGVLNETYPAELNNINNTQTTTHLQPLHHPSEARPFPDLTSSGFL
How it was run: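 A multiplexed format paired cell viability (CellTiter-Fluor fluorescence) with AhR-dependent luciferase output (ONE-Glo luminescence) in the same wells of HepG2 DRE-luc cells after 24 h compound exposure at 37C.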

[12] = qHTS assay to identify small molecule that activate the aryl hydrocarbon receptor (AhR) signaling pathway - cell viability counter screen (AID 743086);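 also: HepG2 liver cells carrying the AhR DRE luciferase reporter; series mostly up to about 70 µM; nearly all actives have a fitted effect of over 45% in size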
How it was run: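 HepG2-AhR-luc (HG2L7.5c1) cells, 4000/well, were preincubated 5 h at 37C, exposed to compound in qHTS format for 24 hr at 37C, then given CellTiter-Fluor for 30 min; viability was read as fluorescence in the reporter wells.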

[13] = target: Peroxisome proliferator-activated receptor gamma (Homo sapiens) (UniProt P37231); assay: qHTS assay to identify small molecule agonists of the peroxisome proliferator-activated receptor gamma (PPARg) signaling pathway (AID 743094; active = well fitted activation curve with a large enough effect in the signal ratio in the repeat runs, not every such curve was filed as active; inconclusive = weak or mixed curves, or effect the other way; inactive = no such curve, though single readings can be large or run the other way; the % refers to the signal ratio)
Peroxisome proliferator-activated receptor gamma (Homo sapiens), sequence (P37231 whole entry, looked up): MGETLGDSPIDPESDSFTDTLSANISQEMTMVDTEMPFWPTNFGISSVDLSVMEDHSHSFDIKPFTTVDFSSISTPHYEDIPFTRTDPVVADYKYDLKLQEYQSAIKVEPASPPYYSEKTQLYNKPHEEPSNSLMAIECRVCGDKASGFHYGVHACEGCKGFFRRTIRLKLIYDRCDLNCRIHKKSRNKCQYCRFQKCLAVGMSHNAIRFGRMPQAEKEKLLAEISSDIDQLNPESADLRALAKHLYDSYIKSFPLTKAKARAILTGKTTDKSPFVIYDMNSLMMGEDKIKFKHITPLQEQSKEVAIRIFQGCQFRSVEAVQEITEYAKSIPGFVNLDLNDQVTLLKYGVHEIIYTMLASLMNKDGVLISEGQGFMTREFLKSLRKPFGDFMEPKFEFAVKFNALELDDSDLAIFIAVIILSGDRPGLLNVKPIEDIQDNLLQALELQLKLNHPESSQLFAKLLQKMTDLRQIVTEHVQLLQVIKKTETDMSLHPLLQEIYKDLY
How it was run: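 Following 5 h plating at 37C, PPARg-bla HEK293H cells receive compound or DMSO for 17 h; fluorescence intensity is recorded after LiveBLAzer B/G loading for 1 h at room temperature.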

[14] = qHTS assay to identify small molecule antagonists of the estrogen receptor alpha (ER-alpha) signaling pathway using the BG1 cell line (AID 743080; calls by dose curve;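 also: BG1 cells stimulated with 17beta-estradiol alongside compound; series mostly up to about 70 µM; nearly all actives have a fitted effect of over 25% in size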)
How it was run: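 Seeding, 24 h rest, compound transfer from DMSO, 17beta-estradiol addition, 21.5 h incubation, CellTiter-Fluor (30 min, 37 C), then ONE-Glo (30 min, room temperature): this sequence was run on BG1-Luc-4E2 reporter cells.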

[15] = qHTS assay to identify small molecule antagonists of the peroxisome proliferator-activated receptor gamma (PPARg) signaling pathway - cell viability counter screen (AID 743194); also: potency is read from the fitted curve at half-maximal effect; nearly all actives have a fitted effect of over 55% in size
How it was run: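 PPARg-UAS-bla HEK293H cells were plated, rested 5 h at 37 C, then treated with compounds plus rosiglitazone (50 nM final) for 17 h at 37 C; viability was then read by CellTiter-Glo luminescence after 30 min at room temperature.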

[16] = qHTS assay for small molecule activators of the heat shock response signaling pathway - cell viability counter screen (AID 743209); also: potency is read from the fitted curve at half-maximal effect; nearly all actives have a fitted effect of over 50% in size
How it was run: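 Counter screen for cytotoxicity in HeLa HSE-bla reporter cells. Treatment was 5 h at 37 C; viability was detected by luminescent ATP assay (CellTiter-Glo) in the same wells as the beta-lactamase read.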

[17] = qHTS assay to identify small molecule agonists of the peroxisome proliferator-activated receptor delta (PPARd) signaling pathway - cell viability counter screen (AID 743211)
How it was run: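 Tox21 library compounds, delivered in DMSO, were incubated 17 h with PPARd-bla HEK293H cells; cytotoxicity was taken from CellTiter-Glo luminescence read 30 min after reagent addition.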

Measured: Potency

C=CC1=C(C(=O)O)N2C(=O)[C@@H](NC(=O)/C(=N\O)c3csc(N)n3)[C@H]2SC1 (stereo in doubt)
inactive: [1] | [2] | [3] | [4] | [5] | [6] | [7] | [8] | [9] | [10] | [11] | [12] | [13]

O=C1c2ccccc2C(=O)C1c1ccc(F)cc1
inactive: [1] | [2] | [3] | [4] | [6] | [7] | [14] | [8] | [9] | [10] | [12] | [13]

O=C1CCC(c2ccc(-n3ccnc3)cc2)=NN1
active: [9] 6.68 µM | [11] 5.96 µM
inactive: [1] | [2] | [3] | [4] | [6] | [7] | [14] | [8] | [10] | [12] | [13]

N[C@H](C(=O)O)[C@@H]1CC(Cl)=NO1
inactive: [3] | [5] | [6] | [7] | [8] | [10] | [11] | [12] | [13]
active: [1] 5.96 µM | [2] 2.98 µM

NC(N)=NCCCCN=C(N)N
active: [6] 5.35 µM [inconclusive] | [7] 0.473 µM
inactive: [1] | [2] | [3] | [5] | [14] | [9] | [10] | [12] | [13]

CC(C)(C)C(=O)OCC(=O)[C@H]1CC[C@H]2[C@@H]3CCC4=CC(=O)CC[C@]4(C)[C@H]3CC[C@]12C
inactive: [1] | [2] | [3] | [4] | [5] | [6] | [14] | [8] | [9] | [10] | [11] | [12] | [13]

NC[C@H]1O[C@H](O[C@H]2[C@H](O)[C@@H](O[C@H]3O[C@H](CO)[C@@H](O)[C@H](N)[C@H]3O)[C@H](N)C[C@@H]2N)[C@H](N)C[C@@H]1O
inactive: [1] | [2] | [3] | [4] | [5] | [6] | [7] | [8] | [9] | [10] | [11] | [12] | [13]

C[C@@H]1C[C@H]2[C@@H]3C[C@H](F)C4=CC(=O)C=C[C@]4(C)[C@@]3(Cl)[C@@H](O)C[C@]2(C)[C@H]1C(=O)COC(=O)C(C)(C)C
inactive: [1] | [2] | [3] | [5] | [6] | [7] | [8] | [9] | [10] | [12] | [13]

Clc1nc(C(Cl)(Cl)Cl)c(Cl)c(Cl)c1Cl
active: [1] 21.7 µM | [2] 17.2 µM | [11] 61.1 µM | [15] 38.9 µM | [16] 17.4 µM | [17] 34.7 µM
inactive: [3] | [5] | [6] | [8] | [12]

NC(=O)CC[C@@H]1NC(=O)[C@H](Cc2ccccc2)NC(=O)[C@H](Cc2ccc(O)cc2)NC(=O)[C@@H](N)CSSC[C@@H](C(=O)N2CCC[C@H]2C(=O)N[C@@H](CCCN=C(N)N)C(=O)NCC(N)=O)NC(=O)[C@H](CC(N)=O)NC1=O
inactive: [1] | [2] | [3] | [5] | [8] | [9] | [10] | [11] | [12] | [13]

CCN(CC)C(=O)c1cccnc1
inactive: [1] | [2] | [3] | [5] | [8] | [12]

C[C@@H]1O[C@@H](OC[C@H]2O[C@@H](Oc3c(-c4ccc(OCCO)c(OCCO)c4)oc4cc(OCCO)cc(O)c4c3=O)[C@H](O)[C@@H](O)[C@@H]2O)[C@H](O)[C@H](O)[C@H]1O
inactive: [1] | [2] | [3] | [5] | [8] | [9] | [10] | [11] | [12] | [13]

CCN1CCCC1CNC(=O)c1cc(S(=O)(=O)CC)ccc1OC (configuration not stated)
inactive: [1] | [2] | [3] | [5] | [8] | [9] | [10] | [11] | [12] | [13]

Cc1cc(C(=O)NCCc2ccc(S(=O)(=O)NC(=O)NN3CCCCCC3)cc2)no1
inactive: [1] | [2] | [3] | [5] | [8] | [9] | [10] | [12] | [13]

N[C@@H](Cc1cnc[nH]1)C(=O)O
inactive: [1] | [2] | [3] | [5] | [8] | [9] | [10] | [12] | [13]

O=C(O)c1cc(=O)c2c3nc4ccccc4oc-3cc(=O)c2[nH]1
active: [11] 4.22 µM
inactive: [1] | [2] | [3] | [5] | [8] | [9] | [10] | [12] | [13]

N[C@@H](Cc1ccc(O)c(O)c1)C(=O)O
inactive: [1] | [2] | [3] | [5] | [8] | [9] | [10] | [11] | [12] | [13]
